Assay results published in PubChem BioAssay (NCI).
Compounds without any hit were thinned out: in the full panel of roughly 79,000, 15% have a hit. A number with no mark means an inactive call. Calls of active or inactive are those of the source. Cut-off read from the data, not from the text of the source: active = growth inhibition above about 70%; inactive = the rest.

assay: NCI Yeast Anticancer Drug Screen. Data for the bub3 strain (AID 167); conditions: S. cerevisiae bub3 mutant strain, at 50.0 µM, active compounds read high
How it was run: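 Mutant yeast screening strain plus compound; vehicle-treated cultures serve as the 0% inhibition reference.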

| SMILES | growth inhibition |
| --- | --- |
| OC1C2COc3nc4ccccc4n3C(O2)C1O (stereo not given) | -14.9% |
| CN(C)CC1Cc2ccsc2C1=O (stereo not given) | 99.3% (active) |
| CCCC(O)C[N+](=O)[O-] (stereo not given) | 13.5% |
| CC1=NC(C)=C(/C(C)=N/NC(=O)c2ccccc2O)C(C)/C1=C(/C)NNC(=O)c1ccccc1O (stereo not given) | 82.8% (active) |
| O=[N+]([O-])c1cccc(S(=O)(=O)N/N=C/c2cc(I)cc([N+](=O)[O-])c2O)c1 | 4.7% |
| CNC(=O)OC(C)CN1c2ccccc2Sc2ccc(Cl)cc21 (stereo not given) | 88.3% (active) |
| O=[N+]([O-])c1ccc(NSc2ccccc2)cc1 | 91.3% (active) |
| CCOc1ccc2c(c1)nc1ccccc1[n+]2CC | 24.3% |
| O=C1C=CC(=O)c2c(O)c(N3CCN(CCO)CC3)c(Cl)c(O)c21 | 88.5% (active) |
| O=C1CSC(c2cccc([N+](=O)[O-])c2)N1c1ccc(-c2ccc(-n3c(-c4ccccc4)nc4ccccc4c3=O)cc2)cc1 (stereo not given) | 87.8% (active) |
| CCC(=O)c1ccc2ccc3ccccc3c2c1 | 68.8% |
| N#CSCc1c(Cl)cccc1Cl | 79.1% (active) |
| O=[N+]([O-])/C(C(Cl)=C(Cl)Cl)=C(/Sc1ccccc1)N1CCOCC1 | 89.5% (active) |
| COc1c2occc2c(OC)c2c(C)c(C(=O)OCCN3CCOCC3)oc12 | 58.1% |
| COc1cnn(-c2ccccc2)c(=O)c1SCc1ccc(Cl)c(Cl)c1 | 53% |
| COc1ccc(/C=C/c2c[n+]([O-])ccc2[N+](=O)[O-])cc1 | 9.35% |
| CS(=O)(=O)OCCCN(CCCOS(C)(=O)=O)c1ccc(C=Nc2ccc(-c3csc(COc4ccc(Br)cc4Br)n3)cc2)cc1 | 89.2% (active) |
| O=C(Nc1ccccc1-c1nn(C(=S)Nc2ccccc2)c(=S)n(C(=S)Nc2ccccc2)c1=O)C(F)(F)F | 15.4% |
| Cc1ccc(N=C(N)NN=C(c2ccc(Cl)cc2)c2ccc(Cl)cc2)cc1 | 97.2% (active) |
| Cc1cccc(C)c1N1C(=O)C(=O)C(c2nc3ccccc3s2)/C(=N/NC(=O)c2ccccc2O)C1=O (stereo not given) | 66% |

| SMILES | growth inhibition |
| --- | --- |
| CN(C)CC1CC/C(=C\c2ccc(O)cc2)C1=O (stereo not given) | 91.9% (active) |
| CCCCCC=C(c1cc(Br)cc(C(=O)O)c1O)c1cc(Br)cc(C(=O)O)c1O | 69% |
| CCS(CC)(CC)CC1CCCC2=CCC(P(=O)(c3ccccc3)c3ccccc3)CC21 (stereo not given) | 67.8% |
| Cc1c[n+](=O)c2ccccc2n1[O-] | -10.6% |
| O=C1CC(=S)NC(=S)N1 | -10.4% |
| CC1=NN(C(=O)c2ccc(Cl)cc2)C(=O)C1N=Nc1ccc(S(=O)(=O)Nc2ncccn2)cc1 (stereo not given) | -6.7% |
| COC(=O)c1cc(=O)n(-c2ccccc2OC)c(SC)n1 | 94.8% (active) |
| CCCCN(CCCC)Cc1ccc(NC(C(=O)c2ccccc2)c2ccccc2)cc1 (stereo not given) | 90.5% (active) |
| Cn1cc(/C=C/[N+](=O)[O-])c2ccc(OCc3ccccc3)cc21 | 76.3% (active) |
| O=C(c1ccc([N+](=O)[O-])cc1)N1CCCSC1=S | 16% |
| CCCCCCCCC(=O)NCCN(CCN)C(=O)CCCCCCCC | 90.1% (active) |
| Cc1nc2sc3c(c2c2nnnn12)CCCC3 | 27.6% |
| CCC(CC)(C(=O)Nc1ccc2c(c1)c(=O)c1ccccc1n2C)C(=O)Nc1ccc2c(c1)c(=O)c1ccccc1n2C | 61.2% |
| Cc1ccccc1N1CCN(c2c3c(nc4ccccc24)CCCCC3)CC1 | 97.5% (active) |
| O=C(Nc1ccccc1)c1cc(Cl)ccc1O | 74.7% (active) |
| CCCCCCCCCCCCCCCCCCOP(=O)([O-])OC1CC[N+](C)(C)CC1 | 89% (active) |
| CN(C)c1ccc(C(O)(Cc2cccc(C#N)c2)c2ccc(N(C)C)cc2)cc1 | 69% |
| CC(=O)N1CCC(Cc2ccccc2)CC1 | 22.4% |
| O=[N+]([O-])c1ccc(-n2ncc3cccnc32)c([N+](=O)[O-])c1 | 92% (active) |
| CC(C)OC(=O)c1ccc(NCC2=CC(=O)C=CC2=O)cc1Cl | 88.9% (active) |
